Results with a measured potency or affinity are listed apart. Active and inactive are the calls of the source. The limit is not given here; nearly all actives have IC50 up to about 0.91 µM.
What follows are molecules tested against Calcium-dependent protein kinase 4 (Plasmodium falciparum (isolate 3D7)) (UniProt Q8IBS5) (assay: PfCDPK4 kinase inhibitors, biochemical, TCAMS library (AID 1159588)). Settings: recombinant PfCDPK4, Kinase-Glo ATP depletion luminescence.
Sequence of Calcium-dependent protein kinase 4 (Plasmodium falciparum (isolate 3D7)) (Q8IBS5 whole entry, looked up): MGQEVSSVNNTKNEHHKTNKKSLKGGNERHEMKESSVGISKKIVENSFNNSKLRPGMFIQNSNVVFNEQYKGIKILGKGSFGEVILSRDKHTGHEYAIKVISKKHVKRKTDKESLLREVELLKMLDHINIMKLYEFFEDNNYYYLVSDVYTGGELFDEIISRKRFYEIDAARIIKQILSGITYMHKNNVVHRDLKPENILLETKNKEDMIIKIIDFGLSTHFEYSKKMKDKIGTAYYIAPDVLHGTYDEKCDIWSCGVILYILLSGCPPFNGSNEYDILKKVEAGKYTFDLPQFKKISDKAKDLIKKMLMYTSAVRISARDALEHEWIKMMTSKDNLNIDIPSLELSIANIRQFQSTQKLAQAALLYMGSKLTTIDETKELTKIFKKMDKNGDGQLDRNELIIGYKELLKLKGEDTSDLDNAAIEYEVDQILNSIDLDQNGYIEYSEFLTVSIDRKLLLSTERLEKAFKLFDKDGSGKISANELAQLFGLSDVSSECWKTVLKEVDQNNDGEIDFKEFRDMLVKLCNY
For `Cc1cc(C2CCN(CCCCNC(=O)c3ccc(NC(=O)c4ccc(Cl)cc4)cc3)CC2)c(C)cc1OCc1cccnc1`, the outcome was “inactive”.
For `CN1CCCN(Cc2ccc(-c3cccc(NC(=O)c4ccc(F)cc4)c3)cc2)CC1`, the outcome was “inactive”.
`CCCS(=O)(=O)N1CCC(CO)(Cc2ccccc2C(F)(F)F)CC1` was tested, and the outcome was “inactive”.
In the case of `Oc1ccc(CCNc2nc(NCCCOc3ccccc3-c3ccc(F)cc3)nc(N3CCNCC3)n2)cc1`, the outcome is reported as “inactive”.
For `O=C(Nc1cccc(-c2cccc(-c3nc4ccccc4[nH]3)c2)c1)N[C@@H]1C[C@H]1c1ccccc1`, the outcome was “inactive”.
`O=C(Nc1ccc(-c2cccc(-c3nc4ccc(C(F)(F)F)cc4[nH]3)c2)cc1)c1cccnc1` was tested, and the outcome was “inactive”.
For `COc1ccc(Cl)cc1S(=O)(=O)Nc1cccc(CCN2CCC(N3CCCCC3)CC2)c1`, the outcome was “inactive”.
With `COc1ccc(-n2ccnc2SCC(=O)Nc2cc(C)ccc2C)c(OC)c1` the outcome was “inactive”.
For `O=S(=O)(NCCN1CCCC1)c1cccc(-c2ccccc2CNC2Cc3ccccc3C2)c1`, the outcome was “inactive”.
`CCOC(=O)C(C)(C)Oc1ccc(C(=C2CC(C)(C)CC(C)(C)C2)c2ccc(O)cc2)cc1` was tested, and the outcome was “inactive”.
In the case of `Cc1nc(-c2ccc(-c3ccc(NC(=O)c4coc5ccc(N6C[C@@H](C)N[C@@H](C)C6)cc45)cc3)c(C)c2)no1`, the outcome is reported as “inactive”.
For `c1ccc(Oc2ccc(Nc3ccnc4cc(-c5ccc(CN6CCOCC6)o5)ccc34)cc2)nc1`, the outcome was “inactive”.
`COc1ccc2nc(C)cc(NN=Cc3ccccc3Cl)c2c1` was tested, and the outcome was “inactive”.
For `COc1ccc2nccc([C@@H](O)CN3CCC(NCc4ccc5nnsc5c4)CC3)c2c1`, the outcome was “inactive”.
